# Measurements taken from article PMC7862700, “An all-to-all approach to the identification of sequence-specific readers for epigenetic DNA modifications on cytosine”.
# Experiments:
# Experiment in all cases: DAPPL (digital affinity profiling via proximity ligation, sequencing); 10 mM Tris-HCl pH 7.5, 50 mM NaCl, 1 mM DTT, 4% glycerol, room temperature, 30 min; GST-TFs on glutathione beads, 16-mer random dsDNA library, 0.1% formaldehyde crosslink after washing; high values mean tight binding
# FLI1 = target: T1, FLI1 (Homo sapiens, UniProt Q01543 1-452); details: protein: recombinant; tags: N-terminal GST; dsDNA, one strand shown
# T1 sequence: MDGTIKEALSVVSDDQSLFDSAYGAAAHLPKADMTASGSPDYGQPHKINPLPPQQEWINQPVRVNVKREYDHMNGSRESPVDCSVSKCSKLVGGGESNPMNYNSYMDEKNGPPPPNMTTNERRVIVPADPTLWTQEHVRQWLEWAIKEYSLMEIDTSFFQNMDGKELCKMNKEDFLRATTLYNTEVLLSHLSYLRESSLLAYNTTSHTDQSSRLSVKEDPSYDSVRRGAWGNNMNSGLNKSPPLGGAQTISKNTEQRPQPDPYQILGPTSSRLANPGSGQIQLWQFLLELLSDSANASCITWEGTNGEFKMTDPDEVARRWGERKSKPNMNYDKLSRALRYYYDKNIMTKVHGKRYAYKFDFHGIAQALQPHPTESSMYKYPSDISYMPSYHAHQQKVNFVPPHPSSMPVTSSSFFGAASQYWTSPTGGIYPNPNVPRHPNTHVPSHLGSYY
# In short: (§1)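 Sequencing on an Illumina NextSeq500 followed washing, crosslinking with 0.1% formaldehyde, proximity ligation (BsaI/T4 ligase, 1 h, 37 °C) and PCR amplification of pools that had been incubated for 30 min at room temperature with 200 nmole of a random double-stranded 16-mer DNA library in Tris/NaCl/DTT/glycerol buffer. Each pool held DNA-barcoded human transcription factors, expressed in yeast as GST fusions and captured on glutathione beads, plus a tag-only sample. Binding signal is a hexamer's read frequency for a factor divided by its frequency in the tag-only sample.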
# ELK1 = target: T2, ELK1 (Homo sapiens, UniProt P19419 1-428); details: protein: recombinant; tags: N-terminal GST; dsDNA, one strand shown
# T2 sequence: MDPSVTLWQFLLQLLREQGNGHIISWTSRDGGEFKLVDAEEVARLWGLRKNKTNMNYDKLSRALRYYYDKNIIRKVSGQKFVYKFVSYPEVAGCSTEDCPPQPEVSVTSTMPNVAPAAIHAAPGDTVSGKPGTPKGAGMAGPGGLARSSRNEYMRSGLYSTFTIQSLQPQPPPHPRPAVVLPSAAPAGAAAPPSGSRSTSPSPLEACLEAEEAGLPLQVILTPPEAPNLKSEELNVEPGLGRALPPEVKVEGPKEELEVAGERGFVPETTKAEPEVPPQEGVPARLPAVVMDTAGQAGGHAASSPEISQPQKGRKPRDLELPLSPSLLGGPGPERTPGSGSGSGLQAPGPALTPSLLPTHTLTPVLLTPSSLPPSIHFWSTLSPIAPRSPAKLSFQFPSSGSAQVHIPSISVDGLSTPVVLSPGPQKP
# In short: as §1
# GABPA = target: T3, GABPA (Homo sapiens, UniProt Q06546 1-454); details: protein: recombinant; tags: N-terminal GST; dsDNA, one strand shown
# T3 sequence: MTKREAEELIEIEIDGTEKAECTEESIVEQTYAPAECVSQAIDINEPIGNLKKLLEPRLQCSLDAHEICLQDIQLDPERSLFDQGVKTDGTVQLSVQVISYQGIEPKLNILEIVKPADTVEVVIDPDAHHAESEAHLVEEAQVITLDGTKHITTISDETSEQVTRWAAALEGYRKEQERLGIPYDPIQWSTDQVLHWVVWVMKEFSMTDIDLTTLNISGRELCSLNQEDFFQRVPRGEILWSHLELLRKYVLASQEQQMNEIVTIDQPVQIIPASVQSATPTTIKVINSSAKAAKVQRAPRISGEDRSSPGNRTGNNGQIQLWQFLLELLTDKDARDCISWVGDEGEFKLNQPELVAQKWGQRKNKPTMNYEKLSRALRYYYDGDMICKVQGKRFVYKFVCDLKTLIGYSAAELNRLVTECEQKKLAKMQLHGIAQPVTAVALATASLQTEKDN
# In short: as §1
# ERG = target: T4, ERG (Homo sapiens, UniProt P11308 1-479); details: protein: recombinant; tags: N-terminal GST; dsDNA, one strand shown
# T4 sequence: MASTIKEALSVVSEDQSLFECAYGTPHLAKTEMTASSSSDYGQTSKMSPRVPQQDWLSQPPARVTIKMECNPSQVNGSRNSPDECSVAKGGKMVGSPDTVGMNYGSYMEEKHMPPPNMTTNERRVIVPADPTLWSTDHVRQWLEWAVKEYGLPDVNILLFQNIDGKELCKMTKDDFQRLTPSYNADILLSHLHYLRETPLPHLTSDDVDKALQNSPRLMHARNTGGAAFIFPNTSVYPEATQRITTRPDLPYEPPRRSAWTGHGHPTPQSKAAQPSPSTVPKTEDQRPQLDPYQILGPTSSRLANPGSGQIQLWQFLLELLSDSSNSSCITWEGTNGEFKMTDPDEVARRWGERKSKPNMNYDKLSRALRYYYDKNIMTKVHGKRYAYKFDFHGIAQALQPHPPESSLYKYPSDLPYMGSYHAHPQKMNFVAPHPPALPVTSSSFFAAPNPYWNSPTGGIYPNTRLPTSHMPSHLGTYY
# In short: as §1
# ELF1 = ELF1 (Homo sapiens, UniProt P32519 1-619); details: protein: recombinant; tags: N-terminal GST; dsDNA, one strand shown
# Chain of ELF1 (P32519 whole entry): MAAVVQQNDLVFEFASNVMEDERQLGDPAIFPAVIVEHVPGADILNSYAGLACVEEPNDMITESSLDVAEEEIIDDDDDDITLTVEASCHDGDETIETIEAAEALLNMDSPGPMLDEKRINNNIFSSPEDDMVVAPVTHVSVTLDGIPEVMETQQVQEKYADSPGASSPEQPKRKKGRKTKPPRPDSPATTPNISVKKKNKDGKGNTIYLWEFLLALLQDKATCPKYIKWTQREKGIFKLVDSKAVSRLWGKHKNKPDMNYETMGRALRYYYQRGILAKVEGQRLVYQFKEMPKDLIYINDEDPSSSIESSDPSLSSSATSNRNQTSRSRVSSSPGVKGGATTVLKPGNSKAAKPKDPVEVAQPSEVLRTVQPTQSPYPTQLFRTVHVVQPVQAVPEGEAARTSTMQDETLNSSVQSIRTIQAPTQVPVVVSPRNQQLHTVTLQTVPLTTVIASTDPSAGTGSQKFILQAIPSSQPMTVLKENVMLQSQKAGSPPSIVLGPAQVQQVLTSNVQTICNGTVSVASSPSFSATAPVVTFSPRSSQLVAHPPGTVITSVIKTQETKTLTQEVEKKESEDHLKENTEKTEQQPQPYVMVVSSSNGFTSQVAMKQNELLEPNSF
# In short: as §1
# EHF = target: T5, EHF (Homo sapiens, UniProt Q9NZC4 1-300); details: protein: recombinant; tags: N-terminal GST; dsDNA, one strand shown
# T5 sequence: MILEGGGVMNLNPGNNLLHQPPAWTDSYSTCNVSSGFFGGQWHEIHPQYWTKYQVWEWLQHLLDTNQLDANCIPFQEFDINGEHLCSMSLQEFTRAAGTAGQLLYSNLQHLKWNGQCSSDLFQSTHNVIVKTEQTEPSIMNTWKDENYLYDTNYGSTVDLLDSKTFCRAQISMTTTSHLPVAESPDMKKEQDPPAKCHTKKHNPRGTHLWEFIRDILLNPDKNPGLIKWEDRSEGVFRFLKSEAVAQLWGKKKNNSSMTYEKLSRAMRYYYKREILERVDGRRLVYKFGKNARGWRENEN
# In short: as §1
# SPI1 = SPI1 (Homo sapiens, UniProt P17947 1-270); details: protein: recombinant; tags: N-terminal GST; dsDNA, one strand shown
# In short: as §1
# SPIB = SPIB (Homo sapiens, UniProt Q01892 1-262); details: protein: recombinant; tags: N-terminal GST; dsDNA, one strand shown
# Chain of SPIB (Q01892 whole entry): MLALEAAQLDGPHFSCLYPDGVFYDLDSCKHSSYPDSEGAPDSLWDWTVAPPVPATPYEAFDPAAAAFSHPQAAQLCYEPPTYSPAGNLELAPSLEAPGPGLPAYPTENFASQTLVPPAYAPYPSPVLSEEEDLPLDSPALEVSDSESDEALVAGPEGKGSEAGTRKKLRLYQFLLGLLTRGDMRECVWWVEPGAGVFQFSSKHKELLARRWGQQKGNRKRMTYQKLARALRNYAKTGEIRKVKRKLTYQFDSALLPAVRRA
# In short: as §1
# ELK3 = target: T6, ELK3 (Homo sapiens, UniProt P41970 1-407); details: protein: recombinant; tags: N-terminal GST; dsDNA, one strand shown
# T6 sequence: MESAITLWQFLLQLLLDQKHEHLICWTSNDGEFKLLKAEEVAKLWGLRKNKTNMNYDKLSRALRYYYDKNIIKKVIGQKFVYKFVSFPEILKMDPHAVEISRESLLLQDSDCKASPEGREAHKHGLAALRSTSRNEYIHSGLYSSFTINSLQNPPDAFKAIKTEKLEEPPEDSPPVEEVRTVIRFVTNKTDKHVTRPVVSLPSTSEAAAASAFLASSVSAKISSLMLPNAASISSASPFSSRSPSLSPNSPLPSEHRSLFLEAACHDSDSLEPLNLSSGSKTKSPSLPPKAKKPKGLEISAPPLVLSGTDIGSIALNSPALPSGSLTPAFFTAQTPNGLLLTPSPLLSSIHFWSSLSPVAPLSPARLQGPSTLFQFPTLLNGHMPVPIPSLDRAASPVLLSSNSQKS
# In short: as §1
# FEV = target: T7, FEV (Homo sapiens, UniProt Q99581 1-238); details: protein: recombinant; tags: N-terminal GST; dsDNA, one strand shown
# T7 sequence: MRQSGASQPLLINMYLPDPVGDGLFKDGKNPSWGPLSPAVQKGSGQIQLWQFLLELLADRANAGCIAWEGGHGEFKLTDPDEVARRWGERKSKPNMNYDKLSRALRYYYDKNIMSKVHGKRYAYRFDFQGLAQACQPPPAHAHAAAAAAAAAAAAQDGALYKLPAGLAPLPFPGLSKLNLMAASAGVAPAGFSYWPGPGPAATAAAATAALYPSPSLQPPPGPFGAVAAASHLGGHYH
# In short: as §1
# ETV5 = ETV5 (Homo sapiens, UniProt P41161 1-510); details: protein: recombinant; tags: N-terminal GST; dsDNA, one strand shown
# Chain of ETV5 (P41161 whole entry): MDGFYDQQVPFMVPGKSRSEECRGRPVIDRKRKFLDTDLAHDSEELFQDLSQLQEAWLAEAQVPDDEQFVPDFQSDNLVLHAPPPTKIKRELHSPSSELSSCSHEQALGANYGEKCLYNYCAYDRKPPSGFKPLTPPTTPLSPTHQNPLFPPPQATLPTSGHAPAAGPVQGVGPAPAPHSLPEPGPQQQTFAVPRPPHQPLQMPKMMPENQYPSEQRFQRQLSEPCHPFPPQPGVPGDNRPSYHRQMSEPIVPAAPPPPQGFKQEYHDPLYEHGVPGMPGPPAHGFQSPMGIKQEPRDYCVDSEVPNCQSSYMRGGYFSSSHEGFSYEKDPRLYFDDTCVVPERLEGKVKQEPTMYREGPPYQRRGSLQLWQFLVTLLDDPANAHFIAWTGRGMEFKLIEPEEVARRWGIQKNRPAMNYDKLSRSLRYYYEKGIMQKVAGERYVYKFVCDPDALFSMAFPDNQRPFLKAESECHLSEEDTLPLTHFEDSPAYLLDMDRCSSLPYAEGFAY
# In short: as §1
# HSF1 = HSF1 (Homo sapiens, UniProt Q00613 1-529); details: protein: recombinant; tags: N-terminal GST; chain copies: 3; dsDNA, one strand shown
# Chain of HSF1 (Q00613 whole entry): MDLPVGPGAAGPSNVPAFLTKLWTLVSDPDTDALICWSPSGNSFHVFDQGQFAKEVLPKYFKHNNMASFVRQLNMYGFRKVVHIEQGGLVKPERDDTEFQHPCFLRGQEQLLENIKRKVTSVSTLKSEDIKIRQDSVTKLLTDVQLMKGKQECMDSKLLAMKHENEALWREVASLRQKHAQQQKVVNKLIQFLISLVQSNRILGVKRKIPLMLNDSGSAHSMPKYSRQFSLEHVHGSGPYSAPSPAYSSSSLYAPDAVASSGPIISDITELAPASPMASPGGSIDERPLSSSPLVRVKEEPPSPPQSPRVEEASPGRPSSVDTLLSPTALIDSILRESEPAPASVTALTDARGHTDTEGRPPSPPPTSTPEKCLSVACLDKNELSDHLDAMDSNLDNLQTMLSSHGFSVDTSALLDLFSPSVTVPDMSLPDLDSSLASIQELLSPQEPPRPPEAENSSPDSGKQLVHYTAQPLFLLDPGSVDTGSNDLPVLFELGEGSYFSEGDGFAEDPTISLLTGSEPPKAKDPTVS
# In short: as §1
# SPIC = target: T8, SPIC (Homo sapiens, UniProt Q8N5J4 1-248); details: protein: recombinant; tags: N-terminal GST; dsDNA, one strand shown
# T8 sequence: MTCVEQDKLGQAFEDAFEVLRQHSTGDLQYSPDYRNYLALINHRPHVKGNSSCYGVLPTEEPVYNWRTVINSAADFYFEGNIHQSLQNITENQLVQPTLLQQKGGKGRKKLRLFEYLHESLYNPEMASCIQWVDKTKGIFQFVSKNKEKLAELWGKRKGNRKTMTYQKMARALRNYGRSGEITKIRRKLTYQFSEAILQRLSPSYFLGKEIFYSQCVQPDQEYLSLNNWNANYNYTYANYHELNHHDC
# In short: as §1
# ELF4 = ELF4 (Homo sapiens, UniProt Q99607 1-663); details: protein: recombinant; tags: N-terminal GST; dsDNA, one strand shown
# Chain of ELF4 (Q99607 whole entry): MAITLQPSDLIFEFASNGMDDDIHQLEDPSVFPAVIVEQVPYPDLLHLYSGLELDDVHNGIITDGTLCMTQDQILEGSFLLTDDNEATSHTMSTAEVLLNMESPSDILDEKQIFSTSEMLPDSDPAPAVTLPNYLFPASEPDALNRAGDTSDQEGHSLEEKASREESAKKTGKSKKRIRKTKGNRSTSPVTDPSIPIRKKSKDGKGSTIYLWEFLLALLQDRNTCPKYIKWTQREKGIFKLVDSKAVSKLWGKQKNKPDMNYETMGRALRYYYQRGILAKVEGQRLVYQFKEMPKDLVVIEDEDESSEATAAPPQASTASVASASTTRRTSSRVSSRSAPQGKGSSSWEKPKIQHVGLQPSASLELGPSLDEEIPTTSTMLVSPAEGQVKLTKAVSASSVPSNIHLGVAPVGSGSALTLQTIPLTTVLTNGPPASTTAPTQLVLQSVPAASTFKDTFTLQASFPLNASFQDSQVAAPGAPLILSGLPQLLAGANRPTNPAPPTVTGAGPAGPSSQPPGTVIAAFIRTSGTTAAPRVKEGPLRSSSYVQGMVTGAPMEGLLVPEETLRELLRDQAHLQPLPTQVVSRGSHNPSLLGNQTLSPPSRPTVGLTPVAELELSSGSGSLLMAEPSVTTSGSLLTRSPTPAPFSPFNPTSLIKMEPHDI
# In short: as §1
# ELK4 = target: T9, ELK4 (Homo sapiens, UniProt P28324-2 1-405); details: protein: recombinant; tags: N-terminal GST; dsDNA, one strand shown
# T9 sequence: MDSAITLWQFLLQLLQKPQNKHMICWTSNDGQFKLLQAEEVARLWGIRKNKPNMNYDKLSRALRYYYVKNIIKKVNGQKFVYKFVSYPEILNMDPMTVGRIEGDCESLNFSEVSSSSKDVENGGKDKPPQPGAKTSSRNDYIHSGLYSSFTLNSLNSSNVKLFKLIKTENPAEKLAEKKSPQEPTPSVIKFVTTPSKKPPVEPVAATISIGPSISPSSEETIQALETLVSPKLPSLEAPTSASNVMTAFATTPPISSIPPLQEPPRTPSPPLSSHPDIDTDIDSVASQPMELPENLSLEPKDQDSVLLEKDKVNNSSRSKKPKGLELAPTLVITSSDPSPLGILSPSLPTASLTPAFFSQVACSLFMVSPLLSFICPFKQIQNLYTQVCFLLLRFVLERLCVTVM
# In short: as §1
# ETV2 = target: T10, ETV2 (Homo sapiens, UniProt O00321 1-342); details: protein: recombinant; tags: N-terminal GST; dsDNA, one strand shown
# T10 sequence: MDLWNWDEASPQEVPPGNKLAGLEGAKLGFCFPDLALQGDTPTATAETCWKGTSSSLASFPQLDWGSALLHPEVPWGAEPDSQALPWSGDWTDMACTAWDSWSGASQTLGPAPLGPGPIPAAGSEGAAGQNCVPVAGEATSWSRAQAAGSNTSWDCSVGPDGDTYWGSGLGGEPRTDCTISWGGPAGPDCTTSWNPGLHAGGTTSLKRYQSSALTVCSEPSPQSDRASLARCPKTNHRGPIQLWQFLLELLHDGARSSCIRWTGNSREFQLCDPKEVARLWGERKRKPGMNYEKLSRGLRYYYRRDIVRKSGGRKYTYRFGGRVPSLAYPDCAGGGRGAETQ
# In short: as §1
# ELF3 = target: T11, ELF3 (Homo sapiens, UniProt P78545 1-371); details: protein: recombinant; tags: N-terminal GST; dsDNA, one strand shown
# T11 sequence: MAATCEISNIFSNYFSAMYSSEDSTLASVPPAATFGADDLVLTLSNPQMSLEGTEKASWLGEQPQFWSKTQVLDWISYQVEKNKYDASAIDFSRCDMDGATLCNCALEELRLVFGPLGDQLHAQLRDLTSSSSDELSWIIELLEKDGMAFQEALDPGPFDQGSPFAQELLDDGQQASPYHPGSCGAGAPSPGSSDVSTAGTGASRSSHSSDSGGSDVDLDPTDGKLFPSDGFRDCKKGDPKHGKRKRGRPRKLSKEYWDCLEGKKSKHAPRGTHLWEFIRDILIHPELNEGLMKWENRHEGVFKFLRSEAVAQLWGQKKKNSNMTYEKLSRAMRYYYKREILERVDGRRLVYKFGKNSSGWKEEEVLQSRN
# In short: as §1
# CRX = CRX (Homo sapiens, UniProt O43186 1-299); details: protein: recombinant; tags: N-terminal GST; dsDNA, one strand shown
# Chain of CRX (O43186 whole entry): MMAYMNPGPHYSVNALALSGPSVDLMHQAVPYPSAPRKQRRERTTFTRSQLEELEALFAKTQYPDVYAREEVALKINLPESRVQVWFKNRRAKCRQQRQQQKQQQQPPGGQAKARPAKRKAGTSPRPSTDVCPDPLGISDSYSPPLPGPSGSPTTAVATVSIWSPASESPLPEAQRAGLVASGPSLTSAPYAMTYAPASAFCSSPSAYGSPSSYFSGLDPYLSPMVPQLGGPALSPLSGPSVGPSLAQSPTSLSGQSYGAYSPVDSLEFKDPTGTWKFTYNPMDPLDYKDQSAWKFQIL
# In short: as §1
# ETV1 = ETV1 (Homo sapiens, UniProt P50549 1-477); details: protein: recombinant; tags: N-terminal GST; dsDNA, one strand shown
# Chain of ETV1 (P50549 whole entry): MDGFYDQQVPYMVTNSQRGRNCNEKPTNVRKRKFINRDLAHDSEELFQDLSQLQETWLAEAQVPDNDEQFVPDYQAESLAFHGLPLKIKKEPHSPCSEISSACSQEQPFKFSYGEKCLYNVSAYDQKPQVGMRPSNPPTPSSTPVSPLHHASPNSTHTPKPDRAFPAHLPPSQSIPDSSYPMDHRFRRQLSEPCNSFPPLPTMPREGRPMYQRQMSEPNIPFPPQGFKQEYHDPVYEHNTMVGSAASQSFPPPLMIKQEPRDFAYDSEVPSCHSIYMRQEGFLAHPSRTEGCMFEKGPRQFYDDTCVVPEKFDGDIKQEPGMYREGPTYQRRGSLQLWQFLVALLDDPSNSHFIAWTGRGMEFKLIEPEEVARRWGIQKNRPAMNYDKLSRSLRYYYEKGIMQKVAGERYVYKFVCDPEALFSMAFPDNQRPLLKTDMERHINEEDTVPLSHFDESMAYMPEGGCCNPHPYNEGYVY
# In short: as §1
sequence,measurement,setting,value
CTCTTA,binding signal,FLI1,"1.35 fold enrichment (6-mer frequency, TF over GST control)"
same,binding signal,ELK1,"1.4 fold enrichment (6-mer frequency, TF over GST control)"
same,binding signal,GABPA,"1.45 fold enrichment (6-mer frequency, TF over GST control)"
same,binding signal,ERG,"1.27 fold enrichment (6-mer frequency, TF over GST control)"
same,binding signal,ELF1,"1.51 fold enrichment (6-mer frequency, TF over GST control)"
same,binding signal,EHF,"1.23 fold enrichment (6-mer frequency, TF over GST control)"
same,binding signal,SPI1,"1.4 fold enrichment (6-mer frequency, TF over GST control)"
same,binding signal,SPIB,"1.32 fold enrichment (6-mer frequency, TF over GST control)"
same,binding signal,ELK3,"1.36 fold enrichment (6-mer frequency, TF over GST control)"
same,binding signal,FEV,"1.34 fold enrichment (6-mer frequency, TF over GST control)"
same,binding signal,ETV5,"1.41 fold enrichment (6-mer frequency, TF over GST control)"
same,binding signal,HSF1,"1.52 fold enrichment (6-mer frequency, TF over GST control)"
same,binding signal,SPIC,"1.4 fold enrichment (6-mer frequency, TF over GST control)"
same,binding signal,ELF4,"1.32 fold enrichment (6-mer frequency, TF over GST control)"
same,binding signal,ELK4,"1.34 fold enrichment (6-mer frequency, TF over GST control)"
same,binding signal,ETV2,"1.49 fold enrichment (6-mer frequency, TF over GST control)"
same,binding signal,ELF3,"1.27 fold enrichment (6-mer frequency, TF over GST control)"
same,binding signal,CRX,"2.2 fold enrichment (6-mer frequency, TF over GST control)"
same,binding signal,ETV1,"1.38 fold enrichment (6-mer frequency, TF over GST control)"
